Where “and” joins values, the source holds several entries; their conditions need not be identical. Equal values may be shown once. Results filed as inconclusive are left out. Some compounds were tested as several samples or in several runs, with calls that do not always agree. Calls of active or inactive are those of the source. Unless noted, calls follow the shape of the dose curve; as a rule, active = well fitted curve in the direction sought with a large enough effect in the repeat runs; inconclusive = weak or mixed curves; inactive = no such curve, though single readings can be large; an effect the other way counts as inactive or inconclusive.
Tests used:
[1] = target: Acetylcholinesterase (Homo sapiens) (UniProt P22303); test: Acetylcholinesterase (AChE) small molecule antagonists: enzyme-based qHTS assay (AID 1347397; calls by dose curve; also: nearly all actives have a fitted effect of over 55% in size); details: Potency: AChE enzyme activity inhibition
Chain of Acetylcholinesterase (Homo sapiens) (P22303 whole entry, looked up): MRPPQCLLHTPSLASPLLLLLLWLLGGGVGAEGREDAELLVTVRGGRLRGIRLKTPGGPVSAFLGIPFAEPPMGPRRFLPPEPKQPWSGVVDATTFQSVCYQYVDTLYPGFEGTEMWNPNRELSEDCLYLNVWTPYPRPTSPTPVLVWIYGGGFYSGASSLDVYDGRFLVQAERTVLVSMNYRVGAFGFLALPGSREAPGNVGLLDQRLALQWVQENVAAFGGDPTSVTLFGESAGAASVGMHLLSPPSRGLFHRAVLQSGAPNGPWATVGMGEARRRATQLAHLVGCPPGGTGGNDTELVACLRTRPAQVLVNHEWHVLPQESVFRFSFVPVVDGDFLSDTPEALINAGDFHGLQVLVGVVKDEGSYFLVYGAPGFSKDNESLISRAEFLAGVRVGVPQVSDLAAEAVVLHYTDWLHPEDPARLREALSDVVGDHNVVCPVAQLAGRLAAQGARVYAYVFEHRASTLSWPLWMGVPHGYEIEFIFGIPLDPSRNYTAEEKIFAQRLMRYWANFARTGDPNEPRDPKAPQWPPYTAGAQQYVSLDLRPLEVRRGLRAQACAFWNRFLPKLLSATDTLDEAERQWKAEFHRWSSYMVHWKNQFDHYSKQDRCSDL
How it was run: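 First, recombinant human AChE (50 mU/mL as dispensed) received test compound or DMSO. Second, plates stood 30 min at room temperature. Third, DTNB and acetylthiocholine were added, followed by 10 min at room temperature and colorimetric detection.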

[2] = target: Acetylcholinesterase (Homo sapiens) (UniProt P22303); test: Acetylcholinesterase (AChE) small molecule antagonists: fluorescence cell-based qHTS assay (AID 1347398; calls by dose curve; also: nearly all actives have a fitted effect of over 50% in size); details: Potency: AChE activity
How it was run: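 Homogeneous quantitative HTS format. SH-SY5Y cells seeded at 2,000 per well settle overnight at 37 C. Compound pretreatment runs 30 min (37 C, 5% CO2); substrate/probe mix then reacts 40 min at RT before reading 490/520 nm.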

[3] = target: Acetylcholinesterase (Homo sapiens) (UniProt P22303); test: Acetylcholinesterase (AChE) small molecule antagonists: enzyme-based qHTS assay with human liver microsomes (AID 1347399; calls by dose curve; also: nearly all actives have a fitted effect of over 60% in size); details: Potency: qHTS inhibition
How it was run: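 Recombinant human AChE (50 mU/mL in the enzyme mix) and human liver microsomes (0.25 mg/mL final) were preincubated with compound and NADPH (0.25 mg/mL final) for 30 min at 37 C. Acetylthiocholine/DTNB was then added; thiocholine was read colorimetrically after 10 min at room temperature.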

[4] = target: Cytochrome P450 2D6 (Homo sapiens) (UniProt P10635); test: Cytochrome P450 Family 2 Subfamily D Member 6 (CYP2D6) small molecule antagonists: luciferase reporter qHTS assay (AID 1671196); also: nearly all actives have a fitted effect of over 50% in size
Chain of Cytochrome P450 2D6 (Homo sapiens) (P10635 whole entry, looked up): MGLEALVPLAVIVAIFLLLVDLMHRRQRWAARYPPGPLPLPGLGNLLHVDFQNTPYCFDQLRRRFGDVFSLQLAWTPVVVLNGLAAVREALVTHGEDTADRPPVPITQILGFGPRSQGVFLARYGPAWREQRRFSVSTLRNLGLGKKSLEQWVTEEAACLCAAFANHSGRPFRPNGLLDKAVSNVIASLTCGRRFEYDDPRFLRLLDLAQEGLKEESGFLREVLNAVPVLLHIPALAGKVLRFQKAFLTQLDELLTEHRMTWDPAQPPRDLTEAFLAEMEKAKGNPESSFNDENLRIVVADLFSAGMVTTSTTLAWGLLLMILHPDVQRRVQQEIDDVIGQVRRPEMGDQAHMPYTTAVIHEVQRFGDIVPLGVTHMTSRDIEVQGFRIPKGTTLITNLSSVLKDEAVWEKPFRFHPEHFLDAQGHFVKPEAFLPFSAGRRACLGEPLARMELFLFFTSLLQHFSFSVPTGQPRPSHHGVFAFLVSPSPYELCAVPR
How it was run: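 Room-temperature luminescent CYP2D6 activity assay: compound preincubated 10 min with enzyme–substrate mix, NADPH-initiated reaction 1 h, detection reagent 20 min before reading.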

[5] = target: Cytochrome P450 2C19 (Homo sapiens) (UniProt P33261); test: Cytochrome P450 Family 2 Subfamily C Member 19 (CYP2C19) small molecule antagonists: luciferase reporter qHTS assay (AID 1671197); also: nearly all actives have a fitted effect of over 65% in size
Chain of Cytochrome P450 2C19 (Homo sapiens) (P33261 whole entry, looked up): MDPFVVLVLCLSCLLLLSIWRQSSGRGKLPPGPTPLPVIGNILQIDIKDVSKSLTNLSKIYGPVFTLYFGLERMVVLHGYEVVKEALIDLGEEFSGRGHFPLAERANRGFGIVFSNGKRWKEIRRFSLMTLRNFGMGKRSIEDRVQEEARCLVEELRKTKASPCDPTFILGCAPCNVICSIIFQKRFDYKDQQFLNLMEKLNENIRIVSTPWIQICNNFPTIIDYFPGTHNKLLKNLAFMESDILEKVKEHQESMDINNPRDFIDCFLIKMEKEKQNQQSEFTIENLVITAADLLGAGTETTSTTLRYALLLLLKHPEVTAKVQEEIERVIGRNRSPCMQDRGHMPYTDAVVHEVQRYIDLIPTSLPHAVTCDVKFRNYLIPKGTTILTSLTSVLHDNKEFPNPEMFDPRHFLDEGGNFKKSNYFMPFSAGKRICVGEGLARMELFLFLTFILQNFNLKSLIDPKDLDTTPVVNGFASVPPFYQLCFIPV
How it was run: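 Light output is proportional to CYP2C19 activity: proluciferin substrate is converted to luciferin, then detected by a luciferin detection reagent that also stops the 1 h, 37C NADPH-driven reaction. Ketoconazole serves as positive control.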

[6] = target: Cytochrome P450 2C9 (Homo sapiens) (UniProt P11712); test: Cytochrome P450 Family 2 Subfamily C Member 9 (CYP2C9) small molecule antagonists: luciferase reporter qHTS assay (AID 1671198); also: nearly all actives have a fitted effect of over 50% in size
Chain of Cytochrome P450 2C9 (Homo sapiens) (P11712 whole entry, looked up): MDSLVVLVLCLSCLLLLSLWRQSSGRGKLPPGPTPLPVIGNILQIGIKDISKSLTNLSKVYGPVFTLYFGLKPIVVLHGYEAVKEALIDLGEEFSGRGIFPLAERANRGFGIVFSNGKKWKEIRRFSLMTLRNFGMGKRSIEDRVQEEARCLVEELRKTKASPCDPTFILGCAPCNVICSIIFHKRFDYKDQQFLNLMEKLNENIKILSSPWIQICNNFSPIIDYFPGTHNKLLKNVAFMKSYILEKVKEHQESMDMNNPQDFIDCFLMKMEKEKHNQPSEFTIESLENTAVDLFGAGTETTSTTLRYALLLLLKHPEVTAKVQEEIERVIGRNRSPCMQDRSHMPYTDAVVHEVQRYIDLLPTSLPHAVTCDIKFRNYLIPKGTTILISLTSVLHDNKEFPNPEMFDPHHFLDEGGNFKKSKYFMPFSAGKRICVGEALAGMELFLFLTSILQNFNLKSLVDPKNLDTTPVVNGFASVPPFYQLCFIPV
How it was run: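 Enzyme-substrate mix preincubated with compound 10 min at room temperature; reaction started with NADPH regeneration solution, 1 h 37C. Luminescent luciferin product read after 20 min detection reagent.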

[7] = target: Cytochrome P450 1A2 (Homo sapiens) (UniProt P05177); test: Cytochrome P450 Family 1 Subfamily A Member 2 (CYP1A2) small molecule antagonists: luciferase reporter qHTS assay (AID 1671199); also: nearly all actives have a fitted effect of over 50% in size
Chain of Cytochrome P450 1A2 (Homo sapiens) (P05177 whole entry, looked up): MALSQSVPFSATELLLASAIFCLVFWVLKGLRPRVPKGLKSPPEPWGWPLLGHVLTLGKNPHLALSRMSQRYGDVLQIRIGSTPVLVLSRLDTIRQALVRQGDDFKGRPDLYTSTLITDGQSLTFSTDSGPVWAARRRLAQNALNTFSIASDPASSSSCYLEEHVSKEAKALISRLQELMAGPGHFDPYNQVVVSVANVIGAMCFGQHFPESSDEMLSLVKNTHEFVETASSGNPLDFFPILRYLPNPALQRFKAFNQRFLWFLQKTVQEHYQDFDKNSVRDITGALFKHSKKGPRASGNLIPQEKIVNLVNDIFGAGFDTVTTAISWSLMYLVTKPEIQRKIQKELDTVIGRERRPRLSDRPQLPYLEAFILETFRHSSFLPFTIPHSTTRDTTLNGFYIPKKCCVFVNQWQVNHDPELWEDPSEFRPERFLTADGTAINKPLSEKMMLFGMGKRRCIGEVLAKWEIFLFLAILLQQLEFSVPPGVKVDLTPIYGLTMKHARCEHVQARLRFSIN
How it was run: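 Room-temperature CYP1A2 reaction with proluciferin substrate: compounds added from DMSO, 10 min preincubation, NADPH regeneration for 1 h. Luciferin detection reagent then added; luminescence recorded as RLU.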

[8] = target: Voltage-gated inwardly rectifying potassium channel KCNH2 (Homo sapiens) (UniProt Q12809); test: Human Ether-a-go-go-Related Gene (hERG) channel small molecule antagonists: fluorescence cell-based qHTS assay (AID 1671200); also: nearly all actives have a fitted effect of over 50% in size
Chain of Voltage-gated inwardly rectifying potassium channel KCNH2 (Homo sapiens) (Q12809 whole entry, looked up): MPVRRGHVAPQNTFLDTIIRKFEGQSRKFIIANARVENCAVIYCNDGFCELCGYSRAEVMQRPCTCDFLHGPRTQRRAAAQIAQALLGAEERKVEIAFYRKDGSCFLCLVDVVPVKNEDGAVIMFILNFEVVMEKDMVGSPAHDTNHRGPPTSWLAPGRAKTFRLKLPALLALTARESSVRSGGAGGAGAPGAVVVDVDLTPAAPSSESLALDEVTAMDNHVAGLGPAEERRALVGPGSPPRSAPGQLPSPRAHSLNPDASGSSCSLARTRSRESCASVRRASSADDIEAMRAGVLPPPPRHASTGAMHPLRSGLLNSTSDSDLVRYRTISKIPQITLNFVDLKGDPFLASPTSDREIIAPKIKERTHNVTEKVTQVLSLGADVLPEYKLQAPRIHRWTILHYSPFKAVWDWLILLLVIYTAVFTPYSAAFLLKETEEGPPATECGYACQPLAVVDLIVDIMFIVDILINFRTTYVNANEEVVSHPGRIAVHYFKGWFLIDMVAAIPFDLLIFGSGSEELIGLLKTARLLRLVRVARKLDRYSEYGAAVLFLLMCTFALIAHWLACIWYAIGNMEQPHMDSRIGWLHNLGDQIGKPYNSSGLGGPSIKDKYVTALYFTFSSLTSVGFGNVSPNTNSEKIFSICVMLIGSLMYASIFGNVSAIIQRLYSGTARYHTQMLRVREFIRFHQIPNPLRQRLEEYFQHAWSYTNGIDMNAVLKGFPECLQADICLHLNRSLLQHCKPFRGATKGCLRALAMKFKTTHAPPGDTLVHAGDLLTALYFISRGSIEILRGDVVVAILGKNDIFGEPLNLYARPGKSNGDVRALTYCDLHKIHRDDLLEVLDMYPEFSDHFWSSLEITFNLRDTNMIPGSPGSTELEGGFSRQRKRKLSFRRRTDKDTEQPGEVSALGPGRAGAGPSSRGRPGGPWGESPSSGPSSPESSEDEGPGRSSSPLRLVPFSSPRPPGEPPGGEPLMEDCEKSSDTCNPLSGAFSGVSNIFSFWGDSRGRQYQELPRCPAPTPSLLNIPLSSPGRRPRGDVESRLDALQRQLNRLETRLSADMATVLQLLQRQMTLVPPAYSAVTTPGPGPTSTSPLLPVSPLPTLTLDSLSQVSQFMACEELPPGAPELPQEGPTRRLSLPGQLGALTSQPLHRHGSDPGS
How it was run: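 hERG-U2OS cells plated overnight at 37 C, loaded with FluxOR II dye 1 h at RT in dark; after 10 min, thallium stimulus added. Fluorescence (480/540 nm) read kinetically for 2 min at 1 s intervals.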

[9] = target: Cytochrome P450 3A4 (Homo sapiens) (UniProt P08684); test: Cytochrome P450 Family 3 Subfamily A Member 4 (CYP3A4) small molecule antagonists: luciferase reporter qHTS assay (AID 1671201); also: nearly all actives have a fitted effect of over 50% in size
Chain of Cytochrome P450 3A4 (Homo sapiens) (P08684 whole entry, looked up): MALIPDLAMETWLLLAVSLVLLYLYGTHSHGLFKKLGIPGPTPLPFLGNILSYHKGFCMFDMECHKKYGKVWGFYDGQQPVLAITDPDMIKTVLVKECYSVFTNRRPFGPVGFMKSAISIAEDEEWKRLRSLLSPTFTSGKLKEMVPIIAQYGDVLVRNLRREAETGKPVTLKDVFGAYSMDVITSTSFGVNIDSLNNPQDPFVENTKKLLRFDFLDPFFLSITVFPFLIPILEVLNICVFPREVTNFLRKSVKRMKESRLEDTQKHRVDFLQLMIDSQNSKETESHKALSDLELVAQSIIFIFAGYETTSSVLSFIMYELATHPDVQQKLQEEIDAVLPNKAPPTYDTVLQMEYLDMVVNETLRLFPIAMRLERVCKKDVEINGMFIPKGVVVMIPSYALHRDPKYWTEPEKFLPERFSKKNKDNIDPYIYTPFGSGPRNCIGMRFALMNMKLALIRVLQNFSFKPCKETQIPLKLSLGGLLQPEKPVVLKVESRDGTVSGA
How it was run: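 P450-Glo CYP3A4 luminescent assay: compounds preincubated 10 min at room temperature with enzyme and proluciferin substrate, NADPH regeneration added, 1 h room-temperature reaction, stopped with luciferin detection reagent; luminescence read after 20 min. Ketoconazole positive control.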

Measured: Potency
Potency is read from the fitted curve at half-maximal effect.

CCOP(=S)(OCC)SCSC(C)(C)C
inactive: [1] | [2] | [4] | [8]
active: [3] 40.2 µM and 56.4 µM | [5] 9.01 µM and 3.17 µM | [6] 32 µM and 14.2 µM | [7] 39.9 µM | [9] 12.7 µM and 7.1 µM

CCCCOCC1CO1 (centres undefined)
899 nM (active) and inactive: [2]
10.1 µM (active) and inactive: [1]
63.7 µM (active) and inactive: [3]
inactive: all other assays above

Brc1ccc(Br)cc1
inactive: all assays above

CCCCCCCCCc1ccc(O)cc1
active: [5] 6.39 µM and 10 µM | [6] 20.2 µM and 31.7 µM
inactive and 39.9 µM (active): [7]
inactive: [2] | [3] | [4] | [8]

CC1CC(=O)O1 (centres undefined)
not listed: [1]
inactive: all other assays above

Cc1ccc(N=CN(C)C=Nc2ccc(C)cc2C)c(C)c1
79.6 µM (active) and inactive: [5]
active: [4] 31.9 µM and 35.6 µM and 27.5 µM | [7] 31.9 µM and 35.6 µM and 30.9 µM
not listed: [6]
inactive: all other assays above

CC(C)(O)C#N
inactive and 39.9 µM (active): [7]
active: [5] 75.3 µM and 39.9 µM
not listed: [6]
inactive: all other assays above

CCC/C=N/O
8.6 µM (active) and inactive: [2]
not listed: [1]
inactive: all other assays above

CCCCCCCCCCCCCl
31.3 µM (active) and inactive: [9]
not listed: [6]
inactive: all other assays above

O=P(OCCCl)(OCCCl)OCCCl
active: [5] 70.4 µM | [7] 35.3 µM and 35.6 µM
not listed: [6]
inactive: all other assays above

CC(C)(c1ccc(OCC2CO2)cc1)c1ccc(OCC2CO2)cc1 (centres undefined)
active: [5] 50.9 µM and 79.6 µM
not listed: [6]
inactive: all other assays above

Clc1ccc(C(Cl)(Cl)Cl)cc1
inactive and 28.3 µM (active): [5]
not listed: [6]
inactive: all other assays above

COP(=O)(NC(C)=O)SC (centres undefined)
71.1 µM (active) and inactive: [5]
not listed: [6] | [7]
inactive: all other assays above

CC(C)(O)C(=O)Nc1ccc([N+](=O)[O-])c(C(F)(F)F)c1
active: [5] 18.2 µM and 26 µM | [6] 25.7 µM and 29.2 µM | [7] 7.25 µM and 6.53 µM | [9] 40.8 µM
not listed: [4]
inactive: all other assays above

Cn1c(-c2ccccc2)cc(-c2ccccc2)[n+]1C
active: [4] 502 nM and 1 µM | [8] 43.6 µM
inactive and 35.6 µM (active): [6]
not listed: [2]
inactive: all other assays above

CC(C)(C#N)N=NC(C)(C)C#N
not listed: [6]
inactive: all other assays above

CCCCC(C#N)(Cn1cncn1)c1ccc(Cl)cc1 (centres undefined)
active: [5] 794 nM and 633 nM | [9] 158 nM and 224 nM
inactive: [1] | [2] | [3] | [8]

COc1ccc(O)c(C(C)(C)C)c1
active: [5] 7.99 µM and 5.64 µM | [7] 39.9 µM
inactive: [1] | [2] | [3] | [8]

[CH3][Sn]([Cl])([Cl])[Cl]
32.4 µM (active) and inactive: [4]
not listed: [1]
inactive: all other assays above

CCOP(=S)(OCC)SCn1c(=O)oc2cc(Cl)ccc21
active: [3] 8.55 µM and 3.99 µM | [4] 13.5 µM and 25.2 µM | [5] 76.2 nM and 89.4 nM | [6] 1.08 µM and 1.12 µM | [7] 2.7 µM and 3.99 µM | [8] 23.5 µM | [9] 241 nM and 317 nM
inactive: [2]

ClC(Cl)(Cl)c1ccccc1
89.5 µM (active) and inactive: [5]
not listed: [1]
inactive: all other assays above

CCCCOCCOC(C)=O
77.6 µM (active) and inactive: [5]
not listed: [6]
inactive: all other assays above

CCOS(=O)(=O)OCC
35.6 µM (active) and inactive: [7]
79.8 µM (active) and inactive: [5]
not listed: [6]
inactive: all other assays above

CC(C)(c1ccccc1)c1ccc(O)c(C(C)(C)c2ccccc2)c1
active: [4] 25 µM and 35.6 µM | [5] 5.59 µM and 3.56 µM | [7] 35.3 µM and 35.6 µM | [9] 8.86 µM and 6.33 µM
inactive: [1] | [2] | [3]

CCOP(=O)(OCC)OCC
17.5 µM (active) and inactive: [7]
49.4 µM (active) and inactive: [5]
not listed: [6]
inactive: all other assays above

CCC[CH2][Sn]([Cl])([CH2]CCC)[CH2]CCC
inactive: [1] | [2] | [3]
active: [4] 634 nM and 2 µM | [5] 2.01 µM and 2.24 µM | [7] 40 µM | [8] 12.3 µM and 6.92 µM | [9] 15.9 µM and 20 µM

CNC(=O)Oc1cccc2c1OC(C)(C)C2
active: [1] 726 nM and 200 nM | [2] 289 nM and 126 nM | [3] 5.14 µM and 1.59 µM | [5] 72.5 µM
inactive: [4] | [8] | [9]

O=C(O)c1nn(Cc2ccc(Cl)cc2Cl)c2ccccc12
62.8 µM (active) and inactive: [4]
not listed: [6]
inactive: all other assays above

ClC(Cl)=C(Cl)C(Cl)=C(Cl)Cl
not listed: [1]
inactive: all other assays above

O=C1Nc2ccc(Cl)cc2C(c2ccccc2)=NC1O (centres undefined)
inactive: [2]

CCN(CC)C(=O)C(C)Oc1cccc2ccccc12 (centres undefined)
active: [5] 1.01 µM and 633 nM | [7] 14.3 µM and 28.3 µM | [9] 6.33 µM
not listed: [6]
inactive: all other assays above

CC(C)=CC1C(C(=O)OCN2C(=O)C3=C(CCCC3)C2=O)C1(C)C (centres undefined)
inactive: [2] | [3] | [7]
active: [4] 22.4 µM and 15.5 µM | [5] 8.94 µM and 3.89 µM | [6] 35.6 µM and 27.5 µM | [8] 38.9 µM

CCC1(c2ccc(N)cc2)CCC(=O)NC1=O (centres undefined)
active: [9] 31.7 µM and 13.8 µM
not listed: [6]
inactive: all other assays above

C[N+](C)(C)CC(=O)O
inactive and 17.4 µM (active): [7]
not listed: [1]
inactive: all other assays above

N#Cc1c(Cl)c(Cl)c(Cl)c(C#N)c1Cl
34.9 µM (active) and inactive: [4]
active: [5] 17.5 µM and 22.4 µM | [6] 5.53 µM and 5.64 µM | [7] 984 nM and 1 µM | [9] 984 nM and 1.26 µM
inactive: [1] | [3] | [8]

O=S(=O)(O)C(F)(F)C(F)(F)C(F)(F)C(F)(F)C(F)(F)C(F)(F)C(F)(F)C(F)(F)F
active: [5] 42.6 µM and 22.4 µM
inactive and 50.2 µM (active): [7]
not listed: [6]
inactive: all other assays above

S=c1[nH]c2ccccc2[nH]1
10.1 µM (active) and inactive: [2]
inactive: [3] | [4] | [8]
35.7 µM (active) and inactive: [1]
active: [5] 39.9 µM | [7] 35.7 µM and 35.6 µM | [9] 5.65 µM and 7.96 µM

COP(=S)(OC)Oc1ccc(Sc2ccc(OP(=S)(OC)OC)cc2)cc1
63.3 µM (active) and inactive: [4]
active: [5] 3.17 µM and 4.9 µM
not listed: [6]
inactive: all other assays above

CSc1nc(NC(C)C)nc(NC(C)C)n1
active: [5] 39.8 µM and 71 µM | [7] 17.8 µM
not listed: [6]
inactive: all other assays above

From PubChem BioAssay (Tox21)
